Test results reported in PubChem BioAssay AID540259 (Broad Institute, 2011).
Measured potencies and affinities stand elsewhere. Activity calls are given as the source filed them.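 Rule for the calls: active = cell killing, meaning signal decrease, with fitted half-maximal dose at or below ten times the top valid tested dose; inconclusive = poor fit, or flat curve with 30 to 70% signal loss; inactive = the rest.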

Test: HeLa cell cytotoxicity, dose response, cytotoxicity control for MITF activator project, CellTiter-Glo luminescence, cherry-pick samples (AID 540259)
Settings: HeLa viability, CellTiter-Glo ATP luminescence, 24 h; series mostly up to 35 µM
In the case of `COc1cccc(/C=N/Nc2c(Cl)cncc2Cl)c1O`, the outcome is reported as “inactive”.
In the case of `c1ccc(CSCc2cn3ccsc3n2)cc1`, the outcome is reported as “inactive”.
With `Cc1nc(SCc2ccccc2)nc2c1CCC2` the outcome was “inactive”.
With `N#C/C(C(=O)N1CCCCC1)=C1\Nc2ccccc2S1` the outcome was “inactive”.
For `COc1ccc(Oc2ncnc3sccc23)cc1`, the outcome was “inactive”.
With `O=C(N/N=C/c1ccc(OC(=O)c2ccccc2Cl)cc1)c1ccccn1` the outcome was “inactive”.
In the case of `Cc1ccc(-c2csc(C(C#N)=C3CCCC3)n2)cc1`, the outcome is reported as “inactive”.
In the case of `CCN1CCN(c2cc3c(nn2)Oc2ccccc2N3C)CC1`, the outcome is reported as “inactive”.
With `Cc1ccc(-c2cn(-c3ccccc3)c(=S)[nH]2)cc1C` the outcome was “inactive”.
In the case of `Cc1ccc(CNc2ccc3c(c2)ncn3C(C)C)cc1`, the outcome is reported as “inactive”.
For `Clc1ccc(C#Cc2cccnc2)cc1`, the outcome was “inactive”.
In the case of `COC(=O)Cn1c(=NC(=O)c2ccc(Cl)s2)sc2cc(C)ccc21`, the outcome is reported as “inactive”.
With `CCC(=O)N1CCc2nc(-c3ccccc3)sc2C1` the outcome was “inactive”.
For `COc1ccc(/C=N/Nc2nccnc2Cl)c(OC)c1`, the outcome was “inactive”.
For `COc1ccc(NC(=O)Nc2ccc(Br)cn2)cc1`, the outcome was “inactive”.
In the case of `COC(=O)Cc1ccc(NC(=O)c2ccc(C)c(C)c2)cc1`, the outcome is reported as “inactive”.
With `Nc1ncccc1OCc1ccc(Br)cc1` the outcome was “inactive”.
In the case of `COc1ccc(Oc2nnc(C)c3ccccc23)cc1`, the outcome is reported as “inactive”.
For `c1cncc(-c2nc3ccccc3s2)c1`, the outcome was “inactive”.
For `O=C(Nc1ccc(Br)cc1F)c1ccc2nsnc2c1`, the outcome was “inactive”.
For `c1ccc2c(Nc3nnc(-c4ccncc4)s3)cccc2c1`, the outcome was “inactive”.
With `Cc1cccc(NC(=O)c2onc3c2CCCC3)c1C` the outcome was “inactive”.
In the case of `CC(=O)c1cnc2nc(SCc3ccccc3)nn2c1C`, the outcome is reported as “inactive”.
In the case of `CC(C)c1ccc(NC(=O)Cn2ncc3ccccc32)cc1`, the outcome is reported as “inactive”.
For `Nc1c(C(=O)C2CC2)sc2nc3c(cc12)CCC3`, the outcome was “inactive”.
For `Cc1ccc(-c2csc(NC(=O)c3ccc(Br)cc3)c2C(=O)O)cc1`, the outcome was “inactive”.
With `COc1ccccc1NC(=O)Nc1nc2ccc(S(N)(=O)=O)cc2s1` the outcome was “inactive”.
With `Cc1[nH]n(-c2cccc(Cl)c2)c(=O)c1C=NCC(C)C` the outcome was “inactive”.
For `Cn1cccc1C(=O)N/N=C/c1c(Cl)cccc1Cl`, the outcome was “inactive”.
For `CC(C)(C)N1C(=O)c2ccc(C(=O)Nc3nccs3)cc2C1=O`, the outcome was “inactive”.
With `N/C(=N\OC(=O)C1CCCCC1)c1cccc(Br)c1` the outcome was “inactive”.
For `CCC(C)NC(=O)c1cn(-c2cccc(C)n2)cn1` (stereo unspecified), the outcome was “inactive”.
In the case of `O=C(Cc1ccccn1)c1ccc(Cl)cc1`, the outcome is reported as “inactive”.
With `O=C(Oc1ccc2ccccc2c1Cl)N1CCCCCC1` the outcome was “inactive”.
For `Cc1ccccc1-c1nc(Cc2ccccc2)no1`, the outcome was “inactive”.
In the case of `COc1ccc(NC(=O)C2Cc3ccccc3O/C2=N\O)cc1` (stereo unspecified), the outcome is reported as “inactive”.
